In the library only some 11% were active in any assay of this set; here they are far more common.
HP1b chromo inh – blocks HP1-beta chromodomain binding to methylated histone tails. P83916. AlphaScreen HP1-beta / biotin-H3K9me3 peptide binding. Potency, µM (highest dose often 114 µM), hits mostly inhibitors. hit rate 0.56% among 390,000; also: nearly all actives have a fitted effect of over 70% in size
Target sequence (P83916 whole entry, looked up): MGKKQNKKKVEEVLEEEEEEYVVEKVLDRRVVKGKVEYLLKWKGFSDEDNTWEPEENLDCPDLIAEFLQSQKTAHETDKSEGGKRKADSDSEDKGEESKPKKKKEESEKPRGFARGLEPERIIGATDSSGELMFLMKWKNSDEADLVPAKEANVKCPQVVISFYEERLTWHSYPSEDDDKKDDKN
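Compound inhibition of the preformed complex between 50 nM HP1-beta and 50 nM biotinylated H3K9me3 peptide was read by AlphaScreen. Buffer was PBS pH 7.4 with 0.01% Tween-20. Incubations ran 30 min at room temperature, with 10 ug/mL donor/acceptor beads.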
G9a inh – blocks human histone lysine methyltransferase G9a; Q96KQ7; G9a H3K9 monomethylation, AlphaScreen, 2 h; Potency, µM (highest dose often 102 µM), usual class: inhibitors; hit rate 8.8% among 350,000; also: nearly all actives have a fitted effect of over 75% in size
Target sequence (Q96KQ7 913-1193 limits assumed): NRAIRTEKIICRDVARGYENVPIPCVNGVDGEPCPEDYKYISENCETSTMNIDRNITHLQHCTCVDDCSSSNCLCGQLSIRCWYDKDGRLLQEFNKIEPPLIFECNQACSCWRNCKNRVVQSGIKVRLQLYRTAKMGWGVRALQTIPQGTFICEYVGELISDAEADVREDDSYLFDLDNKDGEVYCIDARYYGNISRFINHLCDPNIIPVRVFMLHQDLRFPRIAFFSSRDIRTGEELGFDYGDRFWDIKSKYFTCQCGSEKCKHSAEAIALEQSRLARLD
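Chemiluminescent proximity detection of H3K9 monomethylation, read after 10 min bead incubation in the dark. Reaction: 20 nM G9a, 500 nM biotin-H3K9 peptide, 20 uM SAM cofactor, 2 h, room temperature, following 15 min enzyme-compound preincubation.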
L3MBTL1 inh – L3MBTL1 (human) inhibition; AlphaScreen L3MBTL1–H3K9me1 peptide binding; AID 485360; Q9Y468; Potency, µM (titrated, usually from 57.1 µM), actives largely listed as inhibitors; hit rate 0.66% among 230,000; also: nearly all actives have a fitted effect of over 60% in size
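AlphaScreen assay: L3MBTL1 (50 nM final) was preincubated 30 min at room temperature with biotinylated H3(1-15)K9me1 peptide (75 nM final), then 30 min with library compounds; streptavidin donor and nickel chelate acceptor beads (10 ug/mL final) added, 30 min dark.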
BAZ2B inh – inhibitors of human BAZ2B bromodomain; AlphaScreen BAZ2B-H3K14Ac peptide displacement; hit rate 4.4% among 360,000; Q9UIF8; Potency, µM (highest dose often 114 µM), most hits filed as inhibitors; also: nearly all actives have a fitted effect of over 60% in size
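AlphaScreen displacement: compounds (up to 110uM) incubated 30 min at room temperature with a preformed 50 nM BAZ2B/50 nM biotinylated H3K14Ac peptide complex in PBS pH 7.4 with Tween-20. Donor and acceptor beads at 10 ug/mL final added, 20 min light-protected before reading.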
JMJD2A Tudor – inhibitors of human JMJD2A Tudor domain; AlphaScreen JMJD2A-Tudor / H3K4me3 peptide binding; Potency, µM (doses to about 114 µM), usual class: inhibitors; AID 504339; hit rate 4.4% among 390,000; also: nearly all actives have a fitted effect of over 50% in size
Large screens that a line does not name were inactive. Calls follow the shape of the dose curve; as a rule, active = well fitted inhibition curve with a large enough effect; inconclusive = small, poorly fitted or top-dose-only effect; inactive = no such curve, though single readings can be large or run the other way.

Cc1cc(C)cc(NC(=S)/C(=C(\[O-])c2ccc(Cl)s2)[n+]2cccc(C)c2)c1	HP1b chromo inh inconclusive, G9a inh 45µM, L3MBTL1 inh inconclusive, BAZ2B inh 40µM, JMJD2A Tudor 50µM
Cc1ccc(N2C(=O)C3C4C=CC(CNC(=S)N5CCN(c6ccccc6)CC5)(O4)C3C2=O)cc1 (centres undefined)	HP1b chromo inh inconclusive, G9a inh 2.2µM, JMJD2A Tudor inconclusive (no result: L3MBTL1 inh, BAZ2B inh)
CCC(C)c1ccccc1OCCCCN1CCCC1 (centres undefined)	G9a inh inconclusive, L3MBTL1 inh inconclusive, BAZ2B inh inconclusive, JMJD2A Tudor 3.16µM
O=C(NCc1ccc(Cl)cc1)C1CCN(c2nn3cc(-c4ccc(F)cc4)nc3s2)CC1	none (no result: L3MBTL1 inh)
COc1cc(NC(=O)C(OC(=O)CNC(=O)c2ccccc2)c2ccccc2)cc(OC)c1 (centres undefined)	none (no result: HP1b chromo inh, G9a inh, L3MBTL1 inh, BAZ2B inh)
COc1ccc(OC)c(NC(=O)C(C)n2c(=O)c(-c3ccccc3NC(C)=O)nc3ccccc32)c1 (centres undefined)	none (no result: L3MBTL1 inh)
O=C1S/C(=C/c2ccc(N3CCOCC3)o2)C(=O)N1Cc1ccc(F)cc1	G9a inh 7.94µM, JMJD2A Tudor 89.1µM
C#CCOCCOCCOCCNc1nc(N2CCN(C(=O)CCCCCCCCCCNC(=O)[C@H](CCCCN)n3cc(C[C@@H](C)CC)nn3)CC2)nc(N2CCN(C(=O)CCCCCCCCCCNC(=O)[C@H](CCCCN)n3cc(C[C@@H](C)CC)nn3)CC2)n1	HP1b chromo inh 71µM, JMJD2A Tudor 50µM (no result: G9a inh, L3MBTL1 inh, BAZ2B inh)
CC(C)(C)C1CCc2c(sc(NC(=O)c3cc4ccccc4c(=O)o3)c2C(N)=O)C1 (centres undefined)	G9a inh 10µM (no result: L3MBTL1 inh)
COc1ccc(CCNC(=O)C2CC2)cc1OC	G9a inh inconclusive (no result: BAZ2B inh)
Cc1ccc2[nH]c3c(c2c1)CN(C(=O)CN1CCCc2ccccc21)CC3	HP1b chromo inh inconclusive, G9a inh 3.2µM, JMJD2A Tudor 28µM
CCc1ccccc1NC1Nc2cc(C)nn2S1 (centres undefined)	G9a inh 1.6µM, JMJD2A Tudor inconclusive (no result: L3MBTL1 inh)
CCN(CC)Cc1cc2[nH]c3c4ccc(Cl)cc4ncc3c2cc1OC	G9a inh 44.7µM (no result: L3MBTL1 inh)
CCOC(=O)c1c(S(=O)(=O)N2CCN(c3ccccc3OC)CC2)c(C)n(C)c1C	none (no result: L3MBTL1 inh)
O=C(CCCN=C1NS(=O)(=O)c2ccccc21)OCc1ccccc1	G9a inh 45µM
Fc1ccc(Nc2c(-c3ccccn3)nc3ccc(Cl)cn23)cc1	BAZ2B inh inconclusive, JMJD2A Tudor inconclusive (no result: L3MBTL1 inh)
Cc1cn(-c2cc(NC(=O)c3ccc(C)c(NC(=O)c4cccc(-c5cn[nH]c(=O)c5)c4)c3)cc(C(F)(F)F)c2)cn1	G9a inh 14µM, JMJD2A Tudor inconclusive
CCc1cccc(C)c1NC(=O)C(CC)n1ncn2c(cc3cc(C)ccc32)c1=O (centres undefined)	none (no result: L3MBTL1 inh)
C#CCOCCOCCOCCNc1nc(N2CCN(C(=O)CCCCCCCCCCNC(=O)Cn3cc(C[C@@H](C)O)nn3)CC2)nc(N2CCN(C(=O)CCCCCCCCCCNC(=O)[C@H](CCCCN)n3cc(C[C@@H](C)CC)nn3)CC2)n1	HP1b chromo inh inconclusive, BAZ2B inh inconclusive, JMJD2A Tudor 79µM
COc1ccc(-c2nc(SC(CC(=O)NCCO)c3cccs3)n[nH]2)cc1 (centres undefined)	G9a inh 45µM
COc1ccc(N2C(=O)[C@@H]3[C@H](C2=O)[C@H](C(=O)c2ccc(OC(C)=O)cc2)N2N=CC=C[C@@H]32)cc1	G9a inh 3.55µM, BAZ2B inh inconclusive (no result: HP1b chromo inh, JMJD2A Tudor)
CCC(Sc1nc2ncnc(N)c2[nH]1)C(=O)O (centres undefined)	G9a inh 39.8µM
Cc1ccc(CNc2ncnc3onc(-c4ccc(F)cc4)c23)cc1	none (no result: L3MBTL1 inh)
CCN1CCN(c2ccc(S(=O)(=O)N3CCCCC3)cc2NC(=O)/C=C/c2ccc([N+](=O)[O-])cc2)CC1	HP1b chromo inh inconclusive, G9a inh 17.8µM, BAZ2B inh inconclusive, JMJD2A Tudor inconclusive
Cc1ccc(C)c(CSc2nc3c([nH]c4ccccc43)c(=O)n2C)c1	none (no result: L3MBTL1 inh)
CCCCNc1nc(Oc2ccc(=O)n(-c3ccccc3)n2)nc(N(C)C)n1	none (no result: L3MBTL1 inh)
COc1ccc(CCNC(=O)CCCCn2c(=O)c3ccccc3n(Cc3ccc(Cl)cc3)c2=O)cc1OC	none (no result: L3MBTL1 inh)
CCc1ccc(S(=O)(=O)NCc2nc3cccnc3n2Cc2ccccc2Cl)cc1	none (no result: L3MBTL1 inh)
COC(=O)C1=C[C@@H](C(=O)OC)C2C3=C(C(=O)[C@@]2(C)NC(=O)c2ccccc2)[C@H](C)[C@@H]2C(=O)NC(=O)[C@@H]2[C@@H]3C1 (some centres undefined)	none (no result: G9a inh, L3MBTL1 inh, BAZ2B inh)
COc1ccc(Br)cc1CNC(=O)c1cc(=O)[nH]c2ccc(S(=O)(=O)N3CCCCC3C)cc12 (centres undefined)	JMJD2A Tudor inconclusive (no result: L3MBTL1 inh)
O=C(Nc1nc(=O)c2ccccc2s1)c1ccc(F)cc1	G9a inh 1.8µM, BAZ2B inh inconclusive, JMJD2A Tudor inconclusive
CC1=C(C#N)C(=O)NC(=O)/C1=C/c1ccc(-c2ccc(S(N)(=O)=O)cc2)o1	HP1b chromo inh inconclusive, G9a inh 8.9µM, L3MBTL1 inh inconclusive, BAZ2B inh 45µM, JMJD2A Tudor 71µM
CC1CCCCN1C(=O)Cn1c(=O)n(-c2ccc(Cl)cc2)c(=O)c2c3c(sc21)CCC3 (centres undefined)	none (no result: L3MBTL1 inh)
Cc1cc(Cl)c(OCCCn2ccnc2)c(Br)c1	HP1b chromo inh inconclusive, G9a inh inconclusive, BAZ2B inh 50µM, JMJD2A Tudor 22µM
Cc1ccc(S(=O)(=O)N/N=C/c2ccc(C(=O)O)cc2)cc1	G9a inh 11µM
Cc1ccc(S(=O)(=O)CCC(=O)Oc2ccc(-c3nnco3)cc2)cc1	G9a inh 20µM
O=C(Nc1ccc(C(=O)O)cc1)/C(=C\C=C\c1ccccc1)NC(=O)c1cccc(Br)c1	G9a inh 40µM, BAZ2B inh 56µM
Cc1cc(C)cc(Nc2cc(C)nc3nc(-c4ccco4)nn23)c1	G9a inh inconclusive (no result: L3MBTL1 inh)
Cn1c(SCC(=O)c2ccc3c(c2)Cc2ccccc2-3)nnc1-c1cccc(N)c1	G9a inh inconclusive
CCOC(=O)c1c(C)[nH]c(C)c1C(=O)CN1C(=O)NC2(CCCCCC2)C1=O	G9a inh 22µM
CCOCCc1nn2c(=O)cc(COC(=O)c3ccco3)nc2s1	none (no result: L3MBTL1 inh)
Cc1nnc(SCC2=C(C(=O)O)N3C(=O)C(NC(=O)Cc4ccccc4)C3SC2)s1 (centres undefined)	G9a inh inconclusive, BAZ2B inh inconclusive
Cc1cccc(C)c1NC(=O)c1nc(S(=O)(=O)Cc2ccccc2)ncc1Cl	G9a inh inconclusive (no result: L3MBTL1 inh)
O=C(Nc1cccc(-c2nc3ccccc3o2)c1)c1cc([N+](=O)[O-])ccc1N1CCOCC1	G9a inh inconclusive, BAZ2B inh inconclusive (no result: L3MBTL1 inh)
CCC1CCCCN1C(=O)CSc1nnc(-c2ccc(OC)c(OC)c2)o1 (centres undefined)	none (no result: L3MBTL1 inh)
O=S(=O)(c1ccccc1)c1nc(-c2ccccc2)oc1N1CCCC1	JMJD2A Tudor 79µM
Cc1[nH]n(-c2ccccc2)c(=O)c1N=Nc1cccc(C(=O)O)c1	JMJD2A Tudor inconclusive (no result: G9a inh)
CSCC(C)N1CCC(n2nccc2NC(=O)c2ccc3c(c2)OCO3)CC1 (centres undefined)	none (no result: L3MBTL1 inh)
Cc1cc(C(=O)NNc2ccccc2F)no1	G9a inh 39.8µM
C=C(C)Cc1c(C)c(C#N)c2[nH]c3ccccc3n2c1=O	none (no result: L3MBTL1 inh)
CCC1=NN2C(=N)/C(=C/c3cc(C)n(Cc4ccccc4)c3C)C(=O)N=C2S1	none
Cc1ccccc1NC(=O)CSc1nn2c(=O)c(C)nnc2s1	BAZ2B inh inconclusive, JMJD2A Tudor 89.1µM
O=C(Nc1nc2ccc(Cl)cc2s1)c1ccc(Br)o1	JMJD2A Tudor inconclusive
O=c1cc(CSc2ncn[nH]2)[nH]c2c(Cl)cccc12	none (no result: L3MBTL1 inh)
c1ccc2oc(-c3csc(N4CCOCC4)n3)cc2c1	G9a inh 40µM (no result: L3MBTL1 inh)
